# Results taken from PMC5540273 (PLoS ONE, 2017).
# Where “and” joins values, the source holds several entries; their conditions need not be identical. Equal values may be shown once. Read-outs that look alike come from different tables or passages of the source.
# Tests used:
# [1] = system: MYO3B; conditions: concentration: 1 μM, replicates: in singlicate; n = 1
# [2] = system: T1, NDR1; conditions: concentration: 1 μM, replicates: in singlicate, n = 1
# T1 construct: gene STK38
# [3] = system: NDR2; conditions: concentration: 1 μM, replicates: in singlicate, n = 1
# [4] = system: NEK10; conditions: concentration: 1 μM, replicates: in singlicate, n = 1
# [5] = system: NEK11; conditions: concentration: 1 μM, replicates: in singlicate, n = 1
# [6] = system: NEK1; conditions: concentration: 1 μM, replicates: in singlicate, n = 1
# [7] = system: NEK2; conditions: concentration: 1 μM, replicates: in singlicate; n = 1
# [8] = system: NEK3; conditions: concentration: 1 μM, replicates: in singlicate, n = 1
# [9] = system: NEK4; conditions: concentration: 1 μM, replicates: in singlicate; n = 1
# [10] = system: NEK5; conditions: concentration: 1 μM, replicates: in singlicate, n = 1
# 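Note: KINOMEscan kinase panel screen.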
SMILES,%Inh [1] [%],%Inh [2] [%],%Inh [3] [%],%Inh [4] [%],%Inh [5] [%],%Inh [6] [%],%Inh [7] [%],%Inh [8] [%],%Inh [9] [%],%Inh [10] [%],%Inh ([2]; 1 µM),%Inh ([3]; 1 µM),%Inh ([4]; 1 µM),%Inh ([5]; 1 µM),%Inh ([6]; 1 µM),%Inh ([8]; 1 µM),%Inh ([10]; 1 µM)
CN(C(=O)c1ccc(-c2cc(-c3c[nH]nc3-c3ccccn3)ccn2)cc1)C1CCOCC1 [GW810083],0,3,0,0,9,0,0,16,0,7,–,–,–,–,–,–,–
CCc1ccnc(/C=C/c2n[nH]c3cc(Sc4ccccc4C(=O)NC)ccc23)c1,0,7,0,4,0,0,0,1,0,0,–,–,–,–,–,–,–
COc1cc2ncn(-c3cc(OCc4sccc4Cl)c(C(N)=O)s3)c2cc1OC [GSK448459],0,0,0,0,0,13,97.1,4,0,11,–,–,–,–,–,–,–
O=C(NOCC1CC1)c1ccc(F)c(F)c1Nc1ccc(I)cc1Cl,0,0,0,0,0,0,0,26,0,0,–,–,–,–,–,–,–
Fc1ccc(-c2nn3c(OCC(F)(F)F)cccc3c2-c2ccncc2)cc1 [GW514784],0,11,44,11,44,2,8,0,0,2,–,–,–,–,–,–,–
Nc1nc(-c2ccc3c(N)n[nH]c3c2)cc(N2CCCC2)n1 [GSK2227430],7,14,0,0,0,12,0,5,0,0,–,–,–,–,–,–,–
O=C(NCCNc1ccnc(Nc2ccc(F)cc2)n1)c1cc2ccccc2s1 [GSK1379874],0,0,0,7,0,0,0,4,0,0,–,–,–,–,–,–,–
Cc1ccc(C(=O)NCC(N)=O)cc1-n1c(C)cc(OCc2ccc(F)cc2F)c(Br)c1=O,15,24,13,0,0,0,10,29,0,0,–,–,–,–,–,–,–
O=C1Cc2cc(Nc3nc(NCc4cccc(S(=O)(=O)C(F)(F)F)c4)ncc3C(F)(F)F)ccc2N1,0,9,0,36,0,10,9,12,5,14,–,–,–,–,–,–,–
COc1cc2c(cc1OC[C@@H](O)CO)ncc1c3ccc(C#N)cc3[nH]c21,0,62,15,18,0,0,23,37,0,0,–,–,–,–,–,–,–
O=c1cc(N2CCOCC2)nc2n(Cc3cccc4ccccc34)ccn12 [GSK2333389],0,0,0,0,0,0,6,0,6,0,–,–,–,–,–,–,–
COc1cc2c(cc1OCCN1CCN(C)CC1)ncc1c3ccc(C#N)cc3[nH]c21,0,52,0,15,0,0,48,33,0,0,–,–,–,–,–,–,–
COc1ccc(Nc2nccc(N3CCC(NC(=O)Nc4cc(C)ccc4C)C3)n2)cc1 (stereo not shown) [GSK1379741],0,7,0,1,20,0,0,0,0,6,–,–,–,–,–,–,–
CSc1ccc(-c2cc3ncnc(SCC(=O)O)c3s2)cc1,1,1,0,26,0,2,0,31,0,0,–,–,–,–,–,–,–
Cc1cccc(-c2nc(-c3ccc(S(C)(=O)=O)cc3)sc2-c2ccncc2)c1,0,0,14,0,0,8,0,61,0,3,–,–,–,–,–,–,–
NS(=O)(=O)c1cccc(-c2ccc3nccc(-c4cccc(S(N)(=O)=O)c4)c3c2)c1 [GW867253],0,41,19,20,8,0,0,29,0,7,–,–,–,–,–,–,–
N#Cc1ccc(-c2cc(-c3c[nH]nc3-c3ccccn3)ccn2)cc1 [GW693028],0,14,0,11,5,0,0,8,20,5,–,–,–,–,–,–,–

SMILES,%Inh [1] [%],%Inh [2] [%],%Inh [3] [%],%Inh [4] [%],%Inh [5] [%],%Inh [6] [%],%Inh [7] [%],%Inh [8] [%],%Inh [9] [%],%Inh [10] [%],%Inh ([2]; 1 µM),%Inh ([3]; 1 µM),%Inh ([4]; 1 µM),%Inh ([5]; 1 µM),%Inh ([6]; 1 µM),%Inh ([8]; 1 µM),%Inh ([10]; 1 µM)
O=c1cc(N2CCOCC2)nc2n(Cc3cccc(C(F)(F)F)c3)ccn12 [GSK2297543],0,16,7,0,0,0,0,0,0,0,–,–,–,–,–,–,–
O=C(c1ccc(-c2cc(-c3c[nH]nc3-c3ccccn3)ccn2)cc1)N1CCOCC1 [GW812171],0,44,0,18,0,0,0,25,0,0,–,–,–,–,–,–,–
CC(C)Oc1ccc2c(-c3ccnc(Nc4ccc(N5CCN(C)CC5)cc4)n3)cnn2n1 [GW696155],0,86,52,97.6,86,86,93.3,98.5,10,100,–,–,–,–,–,–,–
CN1c2ccc(NCc3ccc(F)cc3)cc2-c2c(cnn2C)S1(=O)=O,0,22,0,2,0,0,0,33,0,0,–,–,–,–,–,–,–
c1ccc(-c2cc(-c3c[nH]nc3-c3ccccn3)ccn2)cc1 [GW576604],0,17,23,19,3,0,0,2,0,0,–,–,–,–,–,–,–
Cc1cccc(Cn2ccn3c(=O)cc(N4CCOCC4)nc23)c1 [GSK2297542],0,33,0,14,6,12,15,15,16,19,–,–,–,–,–,–,–
CCn1cnc2c(N)ncnc21 [GW345098],0,15,8,39,0,0,13,3,12,10,–,–,–,–,–,–,–
N#Cc1c(N2CCOCC2)sc(-c2ccn[nH]2)c1-c1ccc(Cl)cc1,32,7,0,4,0,9,0,23,0,0,–,–,–,–,–,–,–
NCCNS(=O)(=O)c1ccc(-c2ccnc3[nH]ccc23)cc1 [GSK977617],0,–,–,–,–,–,0,–,0,–,70% and 58%,77% and 60%,69% and 53%,24% and 0%,62% and 44%,14% and 0%,44% and 25%
Cc1cccc(-c2nc(Nc3ccc4ncsc4c3)c3ccccc3n2)n1 [GW867588],16,14,4,5,0,0,0,0,0,0,–,–,–,–,–,–,–
Nc1nccc(-c2c(-c3ccc(F)cc3)ncn2C2CCN(CC(F)(F)F)CC2)n1 [SB-236560],0,38,0,42,0,0,0,24,0,16,–,–,–,–,–,–,–
Cc1cn2c(=O)cc(N3CCOCC3)nc2n1Cc1cccc(Cl)c1Cl [GSK2334006],0,10,0,10,0,0,14,0,4,14,–,–,–,–,–,–,–
COc1ccc(CNC(=O)NC2CCN(c3ccnc(Nc4ccc(OC)cc4)n3)C2)cc1 (stereo not shown) [GSK1379727],0,0,42,15,11,0,0,8,12,13,–,–,–,–,–,–,–
Cc1c2ccc(N(C)c3ccnc(Nc4cccc(S(N)(=O)=O)c4)n3)cc2nn1Cc1ccccc1.Cl.Cl [GW787226],41,51,1,0,0,32,0,22,6,0,–,–,–,–,–,–,–
CC(=O)Nc1ccc(COc2ccc(Nc3ccnc4cc(-c5ccccn5)ccc34)cc2)cc1.Cl [GW440148],2,20,37,3,0,0,8,6,0,10,–,–,–,–,–,–,–
Cc1nnc(-c2ccc(C)c(-c3ccc(C(=O)Nc4ccc(NS(C)(=O)=O)cc4)cc3)c2)o1 [GW702865],0,20,18,6,33,0,0,0,0,8,–,–,–,–,–,–,–
COCCNC(=O)c1ccc(-c2cc(C(=O)NC3CC3)cc(F)c2C)cc1 [GW868318],24,33,21,3,27,0,0,26,14,8,–,–,–,–,–,–,–
